In PubChem BioAssay (Tox21):
Values without a mark were called inactive. Calls of active or inactive are those of the source. The call rests on the fitted dose curve.

Target: Acetylcholinesterase (Homo sapiens) (UniProt P22303)
Experiment: Acetylcholinesterase (AChE) small molecule antagonists: enzyme-based qHTS assay (AID 1347397); further: nearly all actives have a fitted effect of over 55% in size
Conditions: Potency: AChE enzyme activity inhibition; outcome: AChE enzyme activity inhibition; series mostly up to 115 µM; activity change, negative = inhibition: at the top concentration
From the text: National Center for Advancing Translational Sciences [NCATS]
Division of Preclinical Innovation [DPI]
U.S. Environmental Protection Agency [EPA]
National Institutes of Environmental Health Sciences [NIEHS]
National Toxicology Program [NTP]
U.S. Food and Drug Administration [FDA]
Acetylcholinesterase (AChE) is the primary cholinesterase in the body that hydrolyzes a key neurotransmitter, acetylcholine. Inhibition of AChE activity can lead to neurotoxicity. The known inhibitors include organophosphorous pesticides (OP), chemical warfare agents, drugs, and various phytochemicals.
An enzyme-based assay with the recombinant human AChE and Amplite Colormetric acetylcholinesterase assay kit (AAT Bioquest, Sunnyvale, CA) was used to evaluate the chemicals in the Tox21 10K library that inhibit AChE activity. The assay uses 5, 5-dithiobis-(2-nitrobenzoic acid) (DTNB) to quantify the thiocholine produced from the hydrolysis of acetylthiocholine by AChE.
Tox21 Assay Protocol Summary:
For the enzyme-based AChE assay, recombinant human AChE (50 mU/mL) in 4 uL/well was dispensed into black, clear-bottom 1536-well plates using a Multidrop Combi dispenser (Thermo Scientific, MA). Then, 23 nL of compound or DMSO (vehicle control) was transferred into the assay plates by a Pintool Station (Wako Automation, CA). The plates were incubated for 30 min at room temperature, followed by the addition of 4 uL of colorimetric detection cocktail solution (DTNB, acetylthiocholine) into each well using a Flying Reagent Dispenser (Beckman Coulter, CA) and then 10 min incubation at room temperature.
On the % scale 0 is the no-effect control and ±100 the full control effect; potency means the concentration at half of the fitted maximal effect.

Chain of Acetylcholinesterase (Homo sapiens) (P22303 whole entry, looked up): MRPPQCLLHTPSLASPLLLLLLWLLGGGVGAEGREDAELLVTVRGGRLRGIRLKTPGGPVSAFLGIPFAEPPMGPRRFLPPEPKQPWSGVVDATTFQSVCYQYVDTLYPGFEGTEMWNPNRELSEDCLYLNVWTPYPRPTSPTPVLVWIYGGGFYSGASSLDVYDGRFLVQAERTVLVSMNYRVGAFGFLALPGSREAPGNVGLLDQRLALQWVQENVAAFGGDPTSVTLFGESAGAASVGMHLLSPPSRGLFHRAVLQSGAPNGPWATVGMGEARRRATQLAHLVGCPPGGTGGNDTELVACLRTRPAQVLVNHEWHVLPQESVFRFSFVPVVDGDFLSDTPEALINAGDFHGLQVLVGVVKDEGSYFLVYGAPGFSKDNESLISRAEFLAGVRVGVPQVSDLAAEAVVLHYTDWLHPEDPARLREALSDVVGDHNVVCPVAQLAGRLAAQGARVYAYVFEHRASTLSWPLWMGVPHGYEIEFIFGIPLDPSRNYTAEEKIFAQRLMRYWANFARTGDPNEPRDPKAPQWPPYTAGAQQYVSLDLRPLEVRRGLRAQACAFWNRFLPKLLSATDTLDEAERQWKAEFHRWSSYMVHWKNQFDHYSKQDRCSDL

SMILES	activity change, negative = inhibition	Potency
ClCc1ccccc1Cl	0.136%	–
CCOC(=O)c1cncn1C(C)c1ccccc1 (stereo not given)	0.43% [at 53 µM]	–
C=C(C)C(=O)OCCCCOC(=O)C(=C)C	2.6%	–
Clc1ccccc1	-1.37%	–
CCCCCl	0.677%	–
O=C([O-])c1ccccn1.O=C([O-])c1ccccn1.O=C([O-])c1ccccn1.[Cr+3]	1.23%	–
O=C1NC(=O)C(=O)C(=O)N1	0%	–
CC(C)(C)c1ccc(CCOc2ncnc3ccccc23)cc1	-0.903%	–
CC(C)(C)NCC(O)c1ccccc1Cl (stereo not given)	2.22% [at 53 µM]	–
FC(Cl)(Cl)C(F)(Cl)Cl	-0.136%	–
CCCCNC(=O)OCC#CI	–	inactive
C[N+](C)(C)CCOC(=O)C(O)(c1ccccc1)c1ccccc1	0.407% [at 53 µM]	–
C[C@H]1[C@@H]2Cc3ccc(O)cc3[C@@]1(C)CCN2C	–	33.9 µM (active)
CCc1ccccc1N	4%	–
O=P(OCC(Br)CBr)(OCC(Br)CBr)OCC(Br)CBr (stereo not given)	–	inactive
CCOP(=S)(S)OCC	-16.1%	–
COCc1cnc(C2=NC(C)(C(C)C)C(=O)N2)c(C(=O)O)c1 (stereo not given)	-1.06%	–
C[N+](C)(C)CC1CO1 (stereo not given)	-0.279%	–
C=CCc1ccccc1O	-2%	–
CCCCOC(=O)CCC(=O)OCCCC	-1.16%	–

SMILES	activity change, negative = inhibition	Potency
CCc1cnc(C2=NC(C)(C(C)C)C(=O)N2)c(C(=O)O)c1 (stereo not given)	–	inactive
CC(C)CCCCCCCOC(=O)c1ccccc1C(=O)OCCCCCCCC(C)C	-8.68%	–
CCC1(CCC(C)C)C(=O)NC(=O)NC1=O	1.2%	–
Cc1nc2ccccc2c(=O)n1-c1ccccc1Cl	2.52%	–
CCN(C(C)=O)c1cccc(-c2ccnc3c(C#N)cnn23)c1	0.744% [at 53 µM]	–
CCC(C)(C)O	3.13%	–
O=C(O)C(F)(F)C(F)(F)C(F)(F)C(F)(F)C(F)(F)C(F)(F)C(F)(F)C(F)(F)F	0.893%	–
CCCCC1C(=O)NC(=O)N(C2CCCCC2)C1=O (stereo not given)	0% [at 53 µM]	–
Cc1cccc(C)c1NC1=NCCCS1	-0.367% [at 53 µM]	–
OCCCl	0.918%	–
Cc1nnc(-c2ccccc2)c(=O)n1N	0.959%	–
CCCN(CCC)C(=O)Cc1c(-c2ccc(Cl)cc2)nc2ccc(Cl)cn12	-3.98% [at 53 µM]	–
C[C@]12C=CC3=C4CCC(=O)C=C4CC[C@H]3[C@@H]1CC[C@@H]2O	–	inactive
COC(=O)C1(O)c2ccccc2-c2ccccc21	0.383%	–
C[C@]12CC[C@H]3[C@@H](CCC4=CC(=O)CC[C@@H]43)[C@@H]1CC[C@@H]2OC(=O)CCc1ccccc1	-11.1% [at 53 µM]	–
CCCCCCCCCCCCN=C(N)N	-1.29% [at 4.07 µM]	–
CCCCCCCCCCCCN(C)C	-1.1%	–
CCC(C)(C)c1ccc(O)c(C(C)(C)CC)c1	–	inactive
Nc1cc(Cl)cc(C(=O)O)c1Cl	–	inactive
COc1cc(CC(C)N)c(OC)cc1Br (stereo not given)	1.12%	–
